Test results: PubChem BioAssay (NCI)
About 79,000 compounds went through this panel and 15% of them were active in at least one assay; those are over-represented in the sample as a whole. Calls of active or inactive are those of the source. Cut-off read from the data, not from the text of the source: active = growth inhibition above about 70%; inactive = the rest.

What was measured:
[1] = NCI Yeast Anticancer Drug Screen. Data for the rad52 strain (AID 147);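 note: 0% = growth of vehicle-treated control cultures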; conditions: S. cerevisiae rad52 mutant growth inhibition, hits give high values
Summary of the method: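 Yeast strain carrying a DNA damage repair alteration was exposed to test compounds. Growth inhibition was measured relative to vehicle-treated controls.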

[2] = NCI Yeast Anticancer Drug Screen. Data for the wt1 strain (AID 149);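 note: 0% = growth of vehicle-treated wt1 cultures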; conditions: S. cerevisiae wt1 strain (SPY 50644) growth inhibition, hits give high values
Summary of the method: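 wt1 yeast, compound-treated; % growth inhibition vs vehicle control.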

[3] = NCI Yeast Anticancer Drug Screen. Data for the rad50EPP+ strain (AID 151);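 note: 0% = growth of vehicle-treated control cultures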; conditions: S. cerevisiae rad50 mutant strain, hits give high values
Summary of the method: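 Yeast strain carrying rad50 alteration (rad50EPP+) exposed to compounds; growth inhibition measured relative to vehicle-treated controls.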

[4] = NCI Yeast Anticancer Drug Screen. Data for the mgt1 strain (AID 153); conditions: S. cerevisiae mgt1 mutant growth inhibition, hits give high values
Summary of the method: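 Yeast mgt1 strain (DNA repair/cell-cycle alteration panel) exposed to compounds; growth inhibition measured relative to vehicle-treated controls.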

[5] = NCI Yeast Anticancer Drug Screen. Data for the rad50 strain (AID 155);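 note: 0% = growth of vehicle-only cultures of the same strain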; conditions: S. cerevisiae rad50 strain growth inhibition, hits give high values
Summary of the method: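 Genetically altered yeast (DNA repair pathway); compound treatment; growth inhibition vs vehicle ctrl.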

[6] = NCI Yeast Anticancer Drug Screen. Data for the mec2-1 strain (AID 157); conditions: S. cerevisiae mec2-1 strain, hits give high values
Summary of the method: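 mec2-1 yeast strain, carrying an alteration in DNA damage repair or cell cycle control, was exposed to compounds; growth inhibition was measured relative to vehicle-treated controls.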

[7] = NCI Yeast Anticancer Drug Screen. Data for the rad14 strain (AID 159);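 note: 0% = growth of vehicle-treated control cultures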; conditions: S. cerevisiae rad14 strain growth inhibition, hits give high values
Summary of the method: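 Test compounds were applied to a repair-deficient yeast strain. Its growth was then compared with that of cultures given vehicle alone, and inhibition was expressed relative to those controls.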

[8] = NCI Yeast Anticancer Drug Screen. Data for the sgs1 mgt1 strain (AID 161);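 note: 0% = growth of cultures given vehicle only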; conditions: S. cerevisiae sgs1 mgt1 strain, hits give high values
Summary of the method: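 Yeast cells carrying a defined DNA-repair defect were exposed to test compounds. Growth inhibition was measured relative to vehicle-treated controls.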

[9] = NCI Yeast Anticancer Drug Screen. Data for the CLN2oe strain (AID 163);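 note: 0% = growth of vehicle-only control cultures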; conditions: S. cerevisiae CLN2oe strain, hits give high values
Summary of the method: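 Yeast cells carrying a defined cell-cycle control alteration were exposed to test compounds. Growth inhibition was scored against vehicle-treated control cultures.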

[10] = NCI Yeast Anticancer Drug Screen. Data for the cln2 rad14 strain (AID 165);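 note: 0% = growth equal to vehicle treated cultures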; conditions: S. cerevisiae cln2 rad14 strain, hits give high values
Summary of the method: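 Yeast carrying cln2 and rad14 alterations (cell cycle control and DNA damage repair) were exposed to compounds. Growth inhibition was measured against vehicle-treated controls.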

[11] = NCI Yeast Anticancer Drug Screen. Data for the bub3 strain (AID 167); conditions: S. cerevisiae bub3 mutant strain, hits give high values
Summary of the method: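 Yeast carrying a defined mutation is treated with each compound, and growth is compared with that of vehicle-exposed cells to give inhibition.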

[12] = NCI Yeast Anticancer Drug Screen. Data for the wt2 strain (AID 169);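 note: 0% = growth of vehicle-treated yeast cultures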; conditions: S. cerevisiae wt2 strain growth inhibition, hits give high values
Summary of the method: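 Yeast cells were exposed to test compounds, and growth inhibition was measured relative to vehicle-treated controls.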

[13] = NCI Yeast Anticancer Drug Screen. Data for the sgs1 strain (AID 173);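 note: 0% = growth of vehicle-only control cultures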; conditions: S. cerevisiae sgs1 mutant, hits give high values
Summary of the method: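 Yeast mutant strains carrying defined defects in DNA damage repair or cell cycle control were exposed to test compounds. Growth inhibition was scored against vehicle-treated controls.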

[14] = NCI Yeast Anticancer Drug Screen. Data for the mlh1 rad18 strain (AID 175); conditions: S. cerevisiae mlh1 rad18 strain growth inhibition, hits give high values
Summary of the method: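 Growth inhibition of the yeast strain was measured after compound exposure and expressed relative to vehicle-treated controls. The strain carries defined defects in DNA damage repair.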

[15] = NCI Yeast Anticancer Drug Screen. Data for the rad18 strain (AID 177); conditions: S. cerevisiae rad18 mutant growth inhibition, hits give high values
Summary of the method: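 Yeast carrying a defined DNA damage repair alteration were exposed to compounds. Growth inhibition was expressed relative to vehicle-treated controls.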

[16] = at 5.0 µM (retest, dose inferred, filed as 0.5)
[17] = at 50.0 µM (retest, dose inferred, filed as 5.0)

Measured: growth inhibition

Oc1ccc(N=Nc2ccc(Cl)cc2)cc1
inactive: [1]; at 1.2 µM 3% | [1]; at 3.7 µM 23% | [2]; at 1.2 µM -2% | [2]; at 3.7 µM 7% | [2]; at 11.0 µM 52% | [3]; at 1.2 µM 8% | [3]; at 3.7 µM 12% | [3]; at 11.0 µM 50% | [4]; at 1.2 µM -3% | [4]; at 3.7 µM 4% | [4]; at 11.0 µM 61% | [5]; at 1.2 µM 1% | [5]; at 3.7 µM 30% | [5]; [16] -27% | [6]; at 1.2 µM 8% | [6]; at 3.7 µM 15% | [6]; [16] -13% | [7]; at 1.2 µM 2% | [7]; at 3.7 µM 7% | [7]; at 11.0 µM 60% | [8]; [16] -10% | [9]; at 1.2 µM 25% | [9]; at 3.7 µM 45% | [10]; [16] -6% | [11]; at 1.2 µM 57% | [11]; at 3.7 µM 65% | [12]; at 1.2 µM -1% | [12]; at 3.7 µM 5% | [13]; at 1.2 µM 0% | [13]; at 3.7 µM 7% | [14]; [16] 6% | [15]; at 1.2 µM 0% | [15]; at 3.7 µM 3%
active: [1]; at 11.0 µM 97% | [1]; at 33.0 µM 98% | [1]; at 100.0 µM 98% | [2]; at 33.0 µM 99% | [2]; at 100.0 µM 99% | [3]; at 33.0 µM 98% | [3]; at 100.0 µM 97% | [4]; at 33.0 µM 99% | [4]; at 100.0 µM 99% | [5]; at 11.0 µM 94% | [5]; at 33.0 µM 99% | [5]; [17] 99% | [5]; at 50.0 µM 99.5% | [5]; at 100.0 µM 98% | [6]; at 11.0 µM 90% | [6]; at 33.0 µM 99% | [6]; [17] 98% | [6]; at 50.0 µM 98.2% | [6]; at 100.0 µM 99% | [7]; at 33.0 µM 99% | [7]; at 100.0 µM 98% | [8]; [17] 99% | [8]; at 50.0 µM 98.7% | [9]; at 11.0 µM 97% | [9]; at 33.0 µM 99% | [9]; at 100.0 µM 99% | [10]; [17] 99% | [10]; at 50.0 µM 99.5% | [11]; [16] 81% | [11]; at 11.0 µM 94% | [11]; at 33.0 µM 99% | [11]; [17] 99% | [11]; at 50.0 µM 99.2% | [11]; at 100.0 µM 99% | [12]; at 11.0 µM 93% | [12]; at 33.0 µM 99% | [12]; at 100.0 µM 99% | [13]; at 11.0 µM 87% | [13]; at 33.0 µM 99% | [13]; at 100.0 µM 98% | [14]; [17] 99% | [14]; at 50.0 µM 99.4% | [15]; at 11.0 µM 77% | [15]; at 33.0 µM 99% | [15]; at 100.0 µM 97%
